Source: PubChem BioAssay (EPA / NIEHS)
Calls of active or inactive are those of the source. Rule for the calls: active = hit-call score of the fitted dose curve at least 0.9, where 1 is the maximum; inactive = score below 0.9.

What was measured:
[1] = read-out: Thrombomodulin, THBD (gene 7056); assay: BSK_CASM3C_Thrombomodulin: BioMAP Diversity Plus: CASM3C Assay for Thrombomodulin Biomarker Activity (AID 2283051); details: primary human coronary artery smooth muscle cells; actives raise or lower the signal;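 note: thrombomodulin protein level measured by ELISA 24 h after dosing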
[2] = read-out: Tissue Factor, F3 (gene 2152); assay: BSK_CASM3C_TissueFactor: BioMAP Diversity Plus: CASM3C Assay for Tissue Factor Biomarker Activity (AID 2283052); details: primary human coronary artery smooth muscle cells; actives raise or lower the signal;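 note: cell surface tissue factor protein level read by ELISA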
[3] = read-out: Urokinase-type plasminogen activator receptor (uPAR), PLAUR (gene 5329); assay: BSK_CASM3C_uPAR: BioMAP Diversity Plus: CASM3C Assay for Urokinase-type plasminogen activator receptor (uPAR) Biomarker Activity (AID 2283054); details: primary human coronary artery smooth muscle cells; actives raise or lower the signal;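 note: cell-surface uPAR protein level quantified by ELISA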
[4] = read-out: Vascular cell adhesion molecule 1 (VCAM1), VCAM1 (gene 7412); assay: BSK_CASM3C_VCAM1: BioMAP Diversity Plus: CASM3C Assay for Vascular cell adhesion molecule 1 (VCAM1) Biomarker Activity (AID 2283055); details: primary human coronary artery smooth muscle cells; actives raise or lower the signal;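 note: VCAM-1 protein level quantified by ELISA on the cells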
[5] = read-out: Collagen III, COL3A1 (gene 1281); assay: BSK_hDFCGF_CollagenIII: BioMAP Diversity Plus: hDFCGF Assay for Collagen III Biomarker Activity (AID 2283056); details: primary human foreskin fibroblasts; actives raise or lower the signal
Method in brief: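 Human foreskin primary fibroblasts were exposed to test chemicals for 24 h, after which collagen III was quantified by ELISA. Activity was fitted bidirectionally against DMSO as negative control and baseline.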

[6] = read-out: Epidermal growth factor receptor (EGFR), EGFR (gene 1956); assay: BSK_hDFCGF_EGFR: BioMAP Diversity Plus: hDFCGF Assay for Epidermal growth factor receptor (EGFR) Biomarker Activity (AID 2283057); details: primary human foreskin fibroblasts; actives raise or lower the signal
Method in brief: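 hDFCGF system, primary human foreskin fibroblasts; compound 24 h; EGFR measured by ELISA; DMSO = negative control/baseline; bidirectional fitting.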

[7] = read-out: Interleukin-8 (IL8), CXCL8 (gene 3576); assay: BSK_hDFCGF_IL8: BioMAP Diversity Plus: hDFCGF Assay for Interleukin-8 (IL8) Biomarker Activity (AID 2283058); details: primary human foreskin fibroblasts; actives raise or lower the signal
Method in brief: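 hDFCGF human dermal fibroblasts; 24 h chemical exposure; IL-8 by ELISA; bidirectional curve fit vs DMSO baseline; gain or loss of signal scored.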

[8] = BSK_hDFCGF_Proliferation: Cell Proliferation Assessment in the BioMAP Diversity Plus: hDFCGF Assay (AID 2283059); details: primary human foreskin fibroblasts;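 note: curves fitted for both rise and fall of signal versus DMSO baseline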
Method in brief: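 This proliferation readout used SRB total-protein staining of human foreskin fibroblasts […], normalized to DMSO with bidirectional curve fitting.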

[9] = read-out: Macrophage colony-stimulating factor (MCSF), CSF1 (gene 1435); assay: BSK_hDFCGF_MCSF: BioMAP Diversity Plus: hDFCGF Assay for Macrophage colony-stimulating factor (MCSF) Biomarker Activity (AID 2283060); details: primary human foreskin fibroblasts; actives raise or lower the signal
Method in brief: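 Human foreskin primary fibroblasts were treated with test chemical for 24 h, and M-CSF was then measured by ELISA. Data were fitted bidirectionally against DMSO as the negative control and activity baseline.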

[10] = BSK_hDFCGF_SRB: Viability Assessment in the BioMAP Diversity Plus: hDFCGF Assay (AID 2283061); details: primary human foreskin fibroblasts;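 note: cells exposed to compound for 24 h before the read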
Method in brief: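 Human foreskin primary fibroblasts were treated with compound and assessed 24 h after dosing. Total protein was measured by sulforhodamine B staining (0.1% SRB after 10% TCA fixation, 560 nm read) as a cytotoxicity marker, with bidirectional fitting against DMSO baseline.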

[11] = read-out: TIMP metallopeptidase inhibitor 1 (TIMP1), TIMP1 (gene 7076); assay: BSK_hDFCGF_TIMP1: BioMAP Diversity Plus: hDFCGF Assay for TIMP metallopeptidase inhibitor 1 (TIMP1) Biomarker Activity (AID 2283062); details: primary human foreskin fibroblasts; actives raise or lower the signal
Method in brief: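 Primary human foreskin fibroblasts in the hDFCGF system were dosed with compound for 24 h, then TIMP-1 was measured by ELISA. Activity was fitted bidirectionally relative to DMSO control; parallel SRB staining assessed cytotoxicity.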

[12] = read-out: Monokine induced gamma interferon (MIG), CXCL9 (gene 4283); assay: BSK_hDFCGF_MIG: BioMAP Diversity Plus: hDFCGF Assay for Monokine induced gamma interferon (MIG) Biomarker Activity (AID 2283063); details: primary human foreskin fibroblasts; actives raise or lower the signal
Method in brief: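 ELISA read-out of MIG from primary human dermal fibroblasts 24 h post-dosing. Gain or loss of signal fitted bidirectionally, DMSO as baseline.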

[13] = read-out: Matrix Metallopeptidase 1 (MMP1), MMP1 (gene 4312); assay: BSK_hDFCGF_MMP1: BioMAP Diversity Plus: hDFCGF Assay for Matrix Metallopeptidase 1 (MMP1) Biomarker Activity (AID 2283064); details: primary human foreskin fibroblasts; actives raise or lower the signal
Method in brief: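 hDFCGF primary fibroblasts (human foreskin); chemical added; 24 h; MMP1 by ELISA; bidirectional fit vs DMSO.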

[14] = read-out: Plasminogen activator inhibitor-1 (PAI1), SERPINE1 (gene 5054); assay: BSK_hDFCGF_PAI1: BioMAP Diversity Plus: hDFCGF Assay for Plasminogen activator inhibitor-1 (PAI1) Biomarker Activity (AID 2283066); details: primary human foreskin fibroblasts; actives raise or lower the signal
Method in brief: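 Primary dermal fibroblasts (human foreskin), hDFCGF system; compound 24 h; PAI-1 by ELISA; bidirectional fit vs DMSO control.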

[15] = read-out: Intercellular Adhesion Molecule 1 (ICAM1), ICAM1 (gene 3383); assay: BSK_KF3CT_ICAM1: BioMAP Diversity Plus: KF3CT Assay for Intercellular Adhesion Molecule 1 (ICAM1) Biomarker Activity (AID 2283067); details: primary human keratinocytes with fibroblasts; actives raise or lower the signal
Method in brief: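 Human keratinocyte plus foreskin fibroblast primary co-culture was exposed to chemical for 24 h. ICAM-1 was then quantified by ELISA, and the data were fit bidirectionally against DMSO as the negative control and baseline.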

[16] = read-out: Interferon-gamma inducible Protein 10 (IP10), CXCL10 (gene 3627); assay: BSK_KF3CT_IP10: BioMAP Diversity Plus: KF3CT Assay for Interferon-gamma inducible Protein 10 (IP10) Biomarker Activity (AID 2283068); details: primary human keratinocytes with fibroblasts; actives raise or lower the signal
Method in brief: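 Signal is secreted/surface IP-10 by ELISA in a human primary skin co-culture of keratinocytes and foreskin fibroblasts, taken 24 h post-dosing; DMSO served as negative control.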

[17] = BSK_KF3CT_SRB: Viability Assessment in the BioMAP Diversity Plus: KF3CT Assay (AID 2283069); details: primary human keratinocytes with fibroblasts;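 note: fitted for both signal gain and loss against DMSO baseline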
Method in brief: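 Keratinocytes co-cultured with foreskin fibroblasts (human primary); chemical added, 24 h; fix 10% TCA, stain 0.1% SRB, A560. Bidirectional fit vs DMSO.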

[18] = read-out: Interleukin-1 alpha (IL1a), IL1A (gene 3552); assay: BSK_KF3CT_IL1a: BioMAP Diversity Plus: KF3CT Assay for Interleukin-1 alpha (IL1a) Biomarker Activity (AID 2283070); details: primary human keratinocytes with fibroblasts; actives raise or lower the signal
Method in brief: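 Chemicals were dosed onto co-cultured human keratinocytes and foreskin fibroblasts, IL-1a was quantified by ELISA at 24 h, and activity was fitted in both directions relative to DMSO controls.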

Measured: AC50

N#Cc1cc(Br)c(O)c(Br)c1
active: [3] 0.405 µM
inactive: all other assays above

COC(=O)c1ccccc1C(=O)OC
not listed: [16]
inactive: all other assays above

CCCCC(CC)COC(=O)c1ccccc1C(=O)OCC(CC)CCCC (stereo not drawn)
active: [8] 4.85 µM
not listed: [16]
inactive: all other assays above

CNC(=S)S
active: [1] 9.42 µM | [8] 20 µM | [13] 7.89 µM
not listed: [16]
inactive: all other assays above

CC(C)(C)c1ccc(CSc2cnn(C(C)(C)C)c(=O)c2Cl)cc1
active: [1] 31.8 µM | [5] 12.9 µM | [8] 4.68 µM | [9] 7.69 µM | [17] 20 µM | [18] 6.93 µM
not listed: [16]
inactive: all other assays above

CCNc1nc(Cl)nc(NCC)n1
not listed: [16]
inactive: all other assays above
